# Screens from PubChem.
# AMA1-RON2 inh = inhibitors of Plasmodium falciparum AMA1-RON2 interaction; 360,000 tested, 0.2% active; AlphaScreen AMA1-biotinylated RON2 peptide binding; AID 720542; Potency, µM (highest dose often 58.2 µM), for inactives: at the highest dose activity change, negative = inhibition, usual class: inhibitors;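 further: potency means the concentration at half of the fitted maximal effect; 0% = vehicle wells and -100% = peptide control; nearly all actives have a fitted effect of over 45% in size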
#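 AMA1 (3D7) with his tag at 25 nM final met compounds first, then biotinylated RON2 peptide at 25 nM; detection used donor plus acceptor beads, 10 µg/mL apiece, read by AlphaScreen after 30 min at room temperature.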
# Shiga inhibitor = blocks Shiga toxin action in Vero cells | 290,000 tested, 9.2% active | Vero cells, Shiga toxin protein synthesis inhibition reporter | AID 2315 | inhibition, % at 38.7 µM; in the data active means inhibition mostly above about 28%, no sharp cut-off; inactive means mostly below about 43%; further: 0% is about no effect
# HCV inh = blocks hepatitis C virus | Huh7.5.1 HCVcc-Cre infection, luciferase reporter, 44 h | AID 651820 | Potency, µM (titrated, usually from 41.8 µM), for the others: at the top dose activity change, negative = inhibition, usual class: inhibitors | 340,000 tested, 3.4% active; further: potency means the concentration at half of the fitted maximal effect; on the % scale 0 is the no-effect control and ±100 the full control effect
#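 1,000 cells/well; 4 h culture; + compound; + HCVcc-Cre (~0.5 moi); 44 h; luciferase substrate, RT 15 min; read 15 sec.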
# CHX counter = counter-screen for Shiga toxin inhibitors: cycloheximide protein synthesis inhibition | cell reporter, cycloheximide protein synthesis inhibition counterscreen | 300,000 tested, 12% active | max response, %; in the data active means max response mostly above about 13%, no sharp cut-off; inactive means mostly below about 14%; further: read at 38.3 µM for the half of the compounds with a filed dose; 0% is about no effect
# Pf growth 48h = inhibits P. falciparum growth in the first generation, 48 h; P. falciparum luciferase growth in erythrocytes, 48 h; Potency, µM (highest dose often 28.7 µM), inactives show at the highest dose activity change, negative = inhibition, actives largely listed as inhibitors; 310,000 tested, 5.9% active; further: potency means the concentration at half of the fitted maximal effect; on the % scale 0 is the no-effect control and ±100 the full control effect
#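 In quantitative HTS format, infected erythrocytes bearing luciferase-reporter parasites were treated for a single generation at 37 C. Luminescence after adding detection reagent served as the growth measure.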
# Pf growth 96h = inhibits malaria parasite growth, 96 h; P. falciparum luciferase reporter growth, 96 h; Potency, µM (doses to about 28.7 µM), for the others: top-dose activity change, negative = inhibition, hits mostly inhibitors; 320,000 tested, 6.9% active; further: potency means the concentration at half of the fitted maximal effect; on the % scale 0 is the no-effect control and ±100 the full control effect
#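 Delayed-death screen, second-generation endpoint: infected erythrocytes, 2% hematocrit, 0.05% parasitemia final; 96 hours at 37 C, 5% CO2; luciferase detection reagent; luminescence decrease equals reduced growth.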
# An asterisk follows results filed as active; i = inactive; ? = inconclusive; . = no result given; + = active, no number; [ ] = dose if it differs, or a comment. The list is not random: actives were taken first. Their share in the collection is about 21%. Unless noted, the call rests on the fitted dose curve; in most records, active means well fitted curve in the direction sought with a large enough effect; inconclusive means small, poorly fitted or top-dose-only effect, or another doubt; inactive means no such curve, though single readings can be large; an effect the other way counts as inactive or inconclusive.
SMILES,AMA1-RON2 inh,Shiga inhibitor,HCV inh,CHX counter,Pf growth 48h,Pf growth 96h
O=C1c2ccccc2N2C(=O)c3ccccc3[C@H]2N1c1ccccc1,-8.4%,-15.0,-26.3%,-2.8,.,?
CC(=O)Nc1ccc(NC(=O)c2cccc(Oc3ccccc3)c2)cc1,-2.1%,-6.5,15.2%,-2.0,14.7%,12.0%
CCC(C)/C(C)=N/NC(=O)CSc1nc2ccccc2[nH]1 (centres undefined),6.5%,66.6*,1.4%,16.0,0.0%,6.5%
COc1cc(/C=C2/C(=N)N3N=C(CC(=O)N4CCOCC4)SC3=NC2=O)ccc1OCc1ccc(F)cc1,89.9%,106.0*,?,39.5*,2.8%,?
CN(CC(=O)NCCc1ccc(Cl)cc1)S(=O)(=O)c1ccc2c(c1)c(=O)n(C)c(=O)n2C,-3.3%,-3.2,?,-5.9,.,13.1µM*
COc1ccccc1NC(=O)C1=C(C)Nc2nc(CCCO)nn2C1c1cccnc1 (centres undefined),4.9%,3.7,13.4%,-1.6,19.6%,5.22µM*
COC(=O)c1cc(NC(=O)c2ccc(-c3ccccc3)cc2)ccc1Cl,3.3%,15.2,10µM*,-1.4,-2.2%,-10.1%
Cc1onc(-c2ccccc2Cl)c1C(=O)NNC(=O)c1cccc(F)c1,93.0%,-5.9,-1.6%,-5.4,2.4%,25.2%
Cc1cc(N2CCN(C)CC2)nc2ccc(NC(=O)CCC(=O)NCCc3ccc(Cl)cc3)cc12,6.6%,-13.3,5.1%,1.2,11.7µM*,10.8%
CCC(=O)Nc1nc2ccc3nc(C)sc3c2s1,-3.5%,62.3*,-13.9%,55.3*,?,?
O=C(CN1C(=O)c2ccccc2C1=O)Nc1cccc(S(=O)(=O)Nc2ccccc2Cl)c1,-8.1%[2.32 µM],-4.1,6.4%,-1.0,-0.2%,-11.9%
Cc1c(N)cccc1-c1nc2ccccc2[nH]1,-15.3%,38.6*,11.6%,52.4*,271.0%,-22.6%
Cn1/c(=N\NC(=O)C2CCCCC2)sc2ccccc21,-8.5%,56.2*,16.5%,36.9*,46.8%,42.7%
CN(CC(=O)Nc1cccc(C(F)(F)F)c1)C1=NS(=O)(=O)c2ccccc21,-2.9%,.,?,.,.,.
COc1ccccc1NC(=O)c1ccccc1C(=O)O,23.0%,-7.3,-2.8%,-2.4,34.3%,?
O=C(NC1CC2CCC1C2)c1ccc(CN2CCOCC2)cc1 (centres undefined),-16.2%,116.7*,24.0%,33.6*,46.9%,.
Cc1[nH]c2ccccc2c1C(c1ccccn1)c1c(C)[nH]c2ccccc12,-4.0%,13.8,-15.9%,11.8,9.28µM*,.
CCOC(=O)C1(Cc2ccccc2C)CCCN(C(=O)c2sccc2C)C1 (centres undefined),-1.3%,19.8,-10.6%,29.3*,?,?
CS(=O)(=O)N1N=C(c2cccs2)CC1c1ccccc1 (centres undefined),-5.2%,9.7,-5.3%,12.9*,?,?
COc1ccc(/C=N/NC(=O)c2cccs2)c2ccccc12,4.0%,.,?,.,.,.
CCOC(=O)C1=NNC(C(=O)c2ccc(Cl)cc2)C1c1ccc(OC)cc1 (centres undefined),0.4%,10.2,?,0.8,?,13.1µM*
CCCc1cc(=O)oc2cc(C)cc(OC(C)C(=O)N[C@@H](Cc3c[nH]c4ccccc34)C(=O)O)c12 (some centres undefined),8.1%,-9.6,7.8%,-3.2,13.9%,47.3%
Cc1ccc2nc(CCc3nc4ccc(C)cc4[nH]3)[nH]c2c1,23.6%,-6.5,?,-1.6,43.6%,23.5%
COCCNC(=S)N/N=C/c1ccc([N+](=O)[O-])cc1,44.4%,-9.1,2.4%,-0.4,4.3%,39.8%
CCN(CC)CCC12CC(C)OC1=Nc1ccccc1NC2=O (centres undefined),-7.2%,.,.,.,.,.
SMILES,AMA1-RON2 inh,Shiga inhibitor,HCV inh,CHX counter,Pf growth 48h,Pf growth 96h
Cc1ccc(NS(=O)(=O)c2ccc(C(=O)NCC(c3ccco3)N3CCCCC3)cc2)cc1 (centres undefined),-4.9%,.,?,.,-8.5%,?
O=C(OCc1nnc(-c2ccccc2)o1)c1ccc2c(c1)OCO2,5.1%,23.1,3.8%,14.9,15.3%,?
O=C(c1cc(COc2ccc(F)cc2F)on1)N1C[C@H]2CC[C@H]1C2,-12.1%,100.6*,-27.4%,52.0*,35.7%,0.0%
O=C(O)CSc1nnc2c(n1)[nH]c1ccccc12,10.2%,18.3,3.4%,17.9,10.6%,42.6%
CN(C(=O)c1ccccc1C(=O)OCC(=O)Nc1ccccc1)c1ccccc1,-1.3%,.,-6.1%,.,?,?
CCOC(=O)c1cc(-c2ccccc2C)n(CC2CC(c3ccc(OC)cc3)=NO2)n1 (centres undefined),-5.4%,.,?,.,.,.
COc1ccc(C(=O)/C=C/Nc2ccc(NC(C)=O)cc2)cc1OC,-6.9%,21.6,-4.4%,-0.4,?,91.3%
CC(=O)NCCC(=O)NCC1(N(C)Cc2ccccc2)Cc2ccccc2C1,-1.5%,-6.2,15.2%,-3.9,-3.8%,7.6%
CCN(CC)C(=O)Cn1nc(-c2ccc(Cl)cc2)c2ccccc2c1=O,0.0%,17.1,-9.2%,-0.4,1.5%,-26.3%
CC1CCN(S(=O)(=O)c2cccc(C(=O)Nc3ccccc3)c2)CC1,-2.3%,-10.1,?,-2.3,?,2.62µM*
COc1ccc2[nH]c3nc(SC(C)C)nnc3c2c1,-15.9%,105.4*,-18.9%,67.5*,405.0%,5.22µM*
CCOc1ccc(N/C=C/C(=O)c2ccc(C)cc2)c([N+](=O)[O-])c1,-6.8%,64.4*,3.5%,41.6*,138.3%,-12.0%
Cc1ccccc1-c1cnc(C(O)c2cc(Cl)cc(Cl)c2)[nH]1 (centres undefined),4.3%,.,.,.,.,.
O=C(CCn1cccc1)NCCc1ccc(Cl)cc1,-10.6%,31.5,-5.2%,-3.7,6.4%,10.4µM*
O=C(CCN1CCN(Cc2ccccc2)CC1)NNC(=O)Nc1cccc([N+](=O)[O-])c1,35.8%,-15.6,-10.5%,9.6,9.8%,13.1µM*
Cc1nc(-c2ccc(C(=O)N3CCCC3)cc2)cs1,-1.4%,131.6*,9.6%,36.8*,235.4%,-13.5%
Cc1c(N2C(=O)c3cccc4cccc(c34)C2=O)cnn1C,0.0%,-4.5,-6.3%,-2.2,17.3%,28.4%
Cc1cccc(C)c1NC(=O)CN1CCCCCC1,.,.,.,.,-1.8%,?
Cc1ccccc1OCCC(=O)NNC(=O)c1ccccc1F,99.5%,.,-4.9%,.,.,.
CCS(=O)(=O)Nc1ccc(C2=NN(C(=O)c3ccccc3)C(c3cccs3)C2)cc1 (centres undefined),-0.9%,0.4,-27.1%,-0.3,?,?
